CYP2C19 inh: blocks human cytochrome P450 2C19 | actives 21% (n = 96,000) | CYP2C19 Supersomes, luciferin-H EGE luminescence, 30 min | inhibition, % at 5 µM | P33261;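 active = CYP2C19 inhibition above a set limit at 5 µM in the primary screen, cut at about 50% in these data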;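 note: plate controls were negative control wells for no effect and 2.5 mM tranylcypromine positive control for full effect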
CYP2C9 act: CYP2C9 (human) activation; P11712; recombinant CYP2C9, luciferin-H conversion, luminescence; hits give high values; factor 1 = untreated enzyme, 0 = blocked; activation factor at 5 µM; actives 1.4% (n = 96,000);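 active = activation factor of 2 or more for CYP2C9 at a 5 µM dose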;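 note: 0 = sulfaphenazole-blocked wells and 1 = vehicle-only wells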
CYP2C19 activ: increases human CYP2C19 enzyme activity; 96,000 tested, under 10 active; recombinant CYP2C19, luciferin-H EGE luminescence; hits give high values; 0 = fully inhibited enzyme, 1 = untreated enzyme; P33261; activation factor at 5 µM;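 active = activation factor of at least 2 at 5 µM in the primary screen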;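 note: 0 = wells with 2.5 mM tranylcypromine and 1 = vehicle-only wells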
CYP2C9 inhib: human CYP2C9 inhibition | P11712 | inhibition, % at 5 µM | actives 20% (n = 96,000) | CYP2C9 Supersomes, luciferin-H conversion, luminescence;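 active = blocking of liver enzyme CYP2C9 beyond about 50% at 5 µM, limit read from the data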
Cav3 T inh: inhibitors of human Cav3.2 T-type calcium channel | Cav3.2-expressing cells, Fluo-4 calcium fluorescence FDSS; hits give low values | O95180 | B-score at 10 µM | actives 4% (n = 100,000) | AID 449739;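 active = single-dose well whose peak fluorescence ratio is a statistical outlier from its plate by either plate-standardised score or position-corrected B-score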
Target sequence (O95180 whole entry, looked up): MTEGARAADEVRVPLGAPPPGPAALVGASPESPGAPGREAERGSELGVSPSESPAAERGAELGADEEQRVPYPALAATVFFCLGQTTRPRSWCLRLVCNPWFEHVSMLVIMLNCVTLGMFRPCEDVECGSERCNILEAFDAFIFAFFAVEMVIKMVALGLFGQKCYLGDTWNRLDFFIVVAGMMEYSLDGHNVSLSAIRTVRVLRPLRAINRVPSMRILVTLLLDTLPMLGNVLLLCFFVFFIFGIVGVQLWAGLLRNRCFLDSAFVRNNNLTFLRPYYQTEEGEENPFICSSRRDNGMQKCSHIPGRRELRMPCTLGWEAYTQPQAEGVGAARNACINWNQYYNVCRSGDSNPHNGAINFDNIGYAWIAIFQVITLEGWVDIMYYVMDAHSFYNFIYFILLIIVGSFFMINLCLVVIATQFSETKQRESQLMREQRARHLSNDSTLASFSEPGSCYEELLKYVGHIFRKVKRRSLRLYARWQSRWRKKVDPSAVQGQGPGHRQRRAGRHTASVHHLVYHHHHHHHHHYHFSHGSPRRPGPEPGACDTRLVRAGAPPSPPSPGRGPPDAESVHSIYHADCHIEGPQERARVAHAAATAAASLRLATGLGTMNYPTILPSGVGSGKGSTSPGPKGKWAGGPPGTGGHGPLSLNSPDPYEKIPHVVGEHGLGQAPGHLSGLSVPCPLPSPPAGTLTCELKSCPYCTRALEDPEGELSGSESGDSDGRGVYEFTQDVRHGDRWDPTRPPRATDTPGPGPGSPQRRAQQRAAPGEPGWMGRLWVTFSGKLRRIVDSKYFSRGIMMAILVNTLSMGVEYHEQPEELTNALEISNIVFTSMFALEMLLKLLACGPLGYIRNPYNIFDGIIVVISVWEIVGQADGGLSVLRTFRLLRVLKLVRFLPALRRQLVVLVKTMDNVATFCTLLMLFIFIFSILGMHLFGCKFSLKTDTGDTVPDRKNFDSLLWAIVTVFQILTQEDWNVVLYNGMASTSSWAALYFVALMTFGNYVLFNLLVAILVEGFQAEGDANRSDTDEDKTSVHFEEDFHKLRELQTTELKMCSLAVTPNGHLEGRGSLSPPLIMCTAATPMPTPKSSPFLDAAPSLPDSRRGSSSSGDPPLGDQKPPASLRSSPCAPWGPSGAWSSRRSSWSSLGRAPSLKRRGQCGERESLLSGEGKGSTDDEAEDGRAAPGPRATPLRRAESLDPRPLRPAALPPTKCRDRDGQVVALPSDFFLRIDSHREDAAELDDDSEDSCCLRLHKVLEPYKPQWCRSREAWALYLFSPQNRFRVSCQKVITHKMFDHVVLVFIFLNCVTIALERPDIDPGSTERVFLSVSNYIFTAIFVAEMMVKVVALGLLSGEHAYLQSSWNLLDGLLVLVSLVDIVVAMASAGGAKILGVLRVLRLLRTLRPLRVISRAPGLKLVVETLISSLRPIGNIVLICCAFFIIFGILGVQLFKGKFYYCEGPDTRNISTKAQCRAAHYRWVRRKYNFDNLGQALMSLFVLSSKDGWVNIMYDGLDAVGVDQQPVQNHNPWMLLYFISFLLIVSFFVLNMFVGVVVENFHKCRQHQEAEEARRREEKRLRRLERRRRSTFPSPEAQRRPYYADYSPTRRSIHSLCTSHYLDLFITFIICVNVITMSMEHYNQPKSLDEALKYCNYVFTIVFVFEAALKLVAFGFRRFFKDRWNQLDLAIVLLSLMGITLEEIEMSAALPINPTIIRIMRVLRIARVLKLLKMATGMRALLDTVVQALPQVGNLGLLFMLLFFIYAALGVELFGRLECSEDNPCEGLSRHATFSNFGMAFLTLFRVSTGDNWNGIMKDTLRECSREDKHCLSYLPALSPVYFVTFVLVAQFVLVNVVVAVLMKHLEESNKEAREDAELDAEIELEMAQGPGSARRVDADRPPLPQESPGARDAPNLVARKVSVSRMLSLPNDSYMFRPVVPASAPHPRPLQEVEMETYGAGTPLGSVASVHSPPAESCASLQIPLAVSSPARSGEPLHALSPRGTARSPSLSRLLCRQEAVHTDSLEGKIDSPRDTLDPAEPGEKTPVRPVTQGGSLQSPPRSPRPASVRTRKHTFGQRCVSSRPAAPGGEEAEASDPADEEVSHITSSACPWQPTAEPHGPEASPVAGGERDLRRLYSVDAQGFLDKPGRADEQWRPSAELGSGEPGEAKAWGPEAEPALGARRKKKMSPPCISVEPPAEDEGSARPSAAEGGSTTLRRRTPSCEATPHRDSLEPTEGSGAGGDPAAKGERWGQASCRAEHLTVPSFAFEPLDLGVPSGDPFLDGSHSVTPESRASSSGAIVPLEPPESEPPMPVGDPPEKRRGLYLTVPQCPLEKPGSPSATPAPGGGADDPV
Active calls of the source: *; · = no result given. Compounds with a hit are over-represented: about 27% of the library has one in this group of screens.

SMILES	CYP2C19 inh	CYP2C9 act	CYP2C19 activ	CYP2C9 inhib	Cav3 T inh
CCOC(=O)c1c(NC(=O)CN(CC)CC)sc2c1CCC2	12.4	0.5	0.9	52.2*	-1.3
CCOC(=O)Cc1csc(NC(=O)c2ccoc2C)n1	93.4*	0.3	0.1	73.6*	0.0887
O=C(Nc1cccc(-c2cn3cccnc3n2)c1)c1ccc2c(c1)OCO2	10.0	0.4	0.9	59.6*	-0.0299
O=C(c1ccc(Cn2cc(Cl)cn2)cc1)N1CCN(c2ccccc2)CC1	14.4	0.7	0.9	32.0	-1.86
Clc1ccc(SCCCCn2ccnc2)cc1	99.7*	0	0	99.5*	-0.743
Cn1c(CNc2nc3ccccc3n2CCN2CCCCC2)nc2ccccc21	-7.6	1	1.1	-3.5	0.935
COC(=O)c1sc(NC(C)=O)c(C(=O)OC)c1C	-3.4	1	1	1.8	1.17
Cc1ccc2cc(CN(Cc3cccs3)Cc3nnnn3CC3CCCO3)c(=O)[nH]c2c1C (stereo not given)	55.6*	0.8	0.4	15.5	-1.51
O=C(Cn1cnc2c(nnn2-c2ccc(F)cc2)c1=O)N1CCCC1	-13.6	1.1	1.1	-13.7	-1.97
Cc1cc(Cl)ccc1OCCCC(=O)NC1CCN(C)CC1	8.7	1.1	0.9	-13.4	-0.279
COc1ccc(N2CCN(c3oc(COc4ccccc4Cl)nc3C#N)CC2)cc1	38.5	0.4	0.6	56.5*	-2.31
COc1cc(=O)n(C)c2ccccc12	-3.5	1.2	1	-19.8	0.444
CCSC1=C(C#N)C(c2ccc(OC)c(OC)c2)CC(=O)N1 (stereo not given)	62.6*	0.7	0.4	26.9	·
CC(=O)CC1(O)C(=O)N(Cc2ccccc2)c2ccccc21 (stereo not given)	36.2	0.9	0.6	12.8	0.579
CC(C)CC(=O)Nc1nc2ccc(S(=O)(=O)N3CCOCC3)cc2s1	-14.8	0.9	1.1	14.8	-0.0996
CCSc1nnc(NC(=O)C(CC)Oc2ccccc2)s1 (stereo not given)	33.9	0.2	0.7	79.6*	-0.752
CCOC(=O)c1sc2nc(CC(=O)OC)nc(NCC(=O)OC)c2c1C	-1.9	1	1	-4.1	0.36
O=C(O)C1C2CCC(C2)C1C(=O)NCCCn1ccnc1 (stereo not given)	79.2*	0.5	0.2	52.2*	0.705
O=C(CCSc1nc(-c2ccco2)cc(C(F)(F)F)n1)N1CCCc2ccccc21	96.2*	0.1	0	92.3*	-3.6*
COc1cc2c(cc1O)[C@@H]1Cc3cc(OC)c(OC)cc3C(C2)N1C	·	·	·	·	0.646
Cc1ccc(-c2nc(-c3ccccn3)no2)cc1	87.4*	0.4	0.1	58.0*	-0.711
O=S1(=O)NC(=NCc2ccccc2)c2ccccc21	59.8*	0.9	0.4	5.3	0.434
CCOc1ccccc1N1CSC2=C(C#N)C(c3c(OC)ccc4ccccc34)CC(=O)N2C1 (stereo not given)	75.1*	0	0.2	99.9*	-2.07
Cn1c(-c2ccc(F)cc2)cnc1NCc1ccc(F)cc1	68.9*	0.7	0.3	28.1	-0.352
Cc1cccc(N(CC(=O)N/N=C/c2ccc(OCC(=O)NCc3ccco3)cc2)S(C)(=O)=O)c1C	76.8*	0	0.2	96.4*	-0.557
Cc1ccccc1Cn1c(-c2cncs2)nc2ccccc21	75.5*	0.6	0.2	39.4	-1.49
COc1ccc(NC(=O)CSc2nnc(C3CC3)n2N)cc1	6.3	0.9	0.9	8.0	0.841
O=C(CNC(=O)c1ccco1)OCC(=O)c1ccc2ccccc2c1	-5.6	1	1.1	0.9	-0.893
CCCCc1n[nH]c2c1/C(=N/O)CC(c1ccccc1)C2 (stereo not given)	39.6	0.8	0.6	17.8	0.051
N#C/C(=C(/O)COC(=O)CCCNC(=O)c1ccc(Cl)cc1)c1nc2ccccc2[nH]1	52.1*	0.2	0.5	76.4*	-0.86

High-throughput results (PubChem)
